Compound activity (PubChem BioAssay)
Most compounds without a hit are left out; they make up all but 5.7% or so of the library.
RORg inh: blocks mouse ROR gamma transcriptional activity; P51450; Drosophila S2 Gal4-RORgamma UAS-luciferase reporter, 20 h; Potency, µM (titrated, usually from 53.6 µM), actives largely listed as inhibitors; actives 5.4% (n = 310,000); note: nearly all actives have a fitted effect of over 60% in size
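In this cell-based reporter format, copper sulfate (700 uM final) drives Gal4–ROR gamma fusion expression from a metallothionein promoter in Drosophila Schneider cells; compounds preincubated 1 hr, reporter read after 20 hr at ambient temperature.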
B2AR arrestin: beta2AR (human) beta-arrestin recruitment activity; beta-arrestin recruitment to beta2AR, cell-based reporter; Potency, µM (highest dose often 46.1 µM), actives largely listed as activators; actives 0.02% (n = 330,000); note: nearly all actives have a fitted effect of over 65% in size
NPSR antag: antagonists of human neuropeptide S receptor cAMP signaling. Q6W5P4. CHO-NPSR cells, cAMP TR-FRET, antagonist mode. Potency, µM (highest dose often 38.3 µM), hits mostly inhibitors. actives 1% (n = 220,000). AID 1461; note: nearly all actives have a fitted effect of over 50% in size
Target sequence (Q6W5P4 whole entry, looked up): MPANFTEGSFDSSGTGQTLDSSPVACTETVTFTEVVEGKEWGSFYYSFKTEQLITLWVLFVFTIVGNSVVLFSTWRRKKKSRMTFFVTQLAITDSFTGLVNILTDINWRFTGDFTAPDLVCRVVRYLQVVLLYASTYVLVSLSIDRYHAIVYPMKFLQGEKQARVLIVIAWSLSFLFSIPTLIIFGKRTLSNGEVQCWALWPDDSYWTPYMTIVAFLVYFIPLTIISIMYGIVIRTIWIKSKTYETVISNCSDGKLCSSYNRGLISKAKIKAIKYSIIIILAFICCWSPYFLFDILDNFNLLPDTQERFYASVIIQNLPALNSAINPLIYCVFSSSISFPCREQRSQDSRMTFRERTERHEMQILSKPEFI
Gal4-VP16 FLuc: counter-screen for ROR gamma inhibitors: Gal4-VP16 reporter; Drosophila S2 Gal4-VP16 UAS-luciferase, luminescence, 20 h; Potency, µM (titrated, usually from 53.6 µM), actives largely listed as inhibitors; actives 3.5% (n = 310,000);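 note: Gal4-VP16 expression switched on by copper sulfate through the metallothionein promoter; nearly all actives have a fitted effect of over 50% in size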
Of the large screens only hits and unclear results are named; the others gave an inactive call. Calls come from the whole dose curve; as a rule, active = well fitted curve in the direction sought with a large enough effect; inconclusive = small, poorly fitted or top-dose-only effect, or another doubt; inactive = no such curve, though single readings can be large; an effect the other way counts as inactive or inconclusive.

Cc1cc(C(=O)CN2C(=O)C(=O)N(Cc3ccccc3)C2=O)c(C)n1-c1ccccc1F	RORg inh inconclusive
O=C(Nc1ccc(-c2nc3ccccc3s2)c(O)c1)C1=COCCO1	RORg inh 0.5µM, Gal4-VP16 FLuc inconclusive
Cc1nn(Cc2ccc(F)cc2)c2sc(C(=O)Nc3nccs3)cc12	RORg inh 11µM, Gal4-VP16 FLuc inconclusive
Oc1ccc(CN2CCN(c3ccccc3)CC2)c2cccnc12	RORg inh 1.3µM, Gal4-VP16 FLuc 1µM
CCn1cc(C(=O)O)c(=O)c2cc(F)c(N3CCN(C(=S)NC(=O)c4cccc(F)c4)CC3)cc21	RORg inh 2.8µM
Cc1c2c(nc3ccccc13)CCC(C(C)(C)C)C2 (stereo unspecified)	RORg inh 4µM, NPSR antag inconclusive, Gal4-VP16 FLuc inconclusive
COc1ccc2oc(=O)c(C(=O)Nc3cccc(C(C)=O)c3)cc2c1	RORg inh 2µM, Gal4-VP16 FLuc 5.62µM (no result: NPSR antag)
COCCCNC(=O)c1ccc2c(=O)n(Cc3ccc(Cl)cc3)c(=S)[nH]c2c1	RORg inh 17.8µM, Gal4-VP16 FLuc inconclusive (no result: NPSR antag)
CCN1CCCc2cc(CN(CCN3CCOCC3)C(=S)Nc3cccc(OC)c3)ccc21	RORg inh 7.1µM
CCOc1ccc(NC(=O)N(CCN2CCOCC2)Cc2ccc3c(c2)CCCN3CC)cc1	none
Cc1c(Cl)c(-c2n[nH]c(=S)n2-c2ccc(F)cc2)nn1C	RORg inh 12.6µM, NPSR antag inconclusive
CCC1CCCCN1CCCNC(=O)Cn1c(=O)c2cccn2c2cccnc21 (stereo unspecified)	RORg inh inconclusive (no result: NPSR antag)
CCOC(=O)c1c(NC(=O)COC)sc(C)c1C	none
COc1ccc(N2C(=O)C(C)C(Cc3ccc(C)cc3)C2=O)cc1 (stereo unspecified)	none (no result: NPSR antag)
CNC(=S)N/N=C1\C(=O)c2cccc3cccc1c23	RORg inh 0.5µM, B2AR arrestin 3.5µM, NPSR antag 3.2µM, Gal4-VP16 FLuc 2.5µM
COc1ccc(NC(=S)N(CCCN2CCCC2)Cc2cccs2)cc1	none
O=C(NC(=S)Nc1ccccc1N1CCOCC1)c1ccc(-c2ccccc2F)o1	RORg inh 2.8µM
O=c1c(-c2cc(F)cc(F)c2)nc2cnc(N3CCOCC3)nc2n1C[C@H]1CCCO1	none (no result: B2AR arrestin, NPSR antag)
Nc1cccc2c1C(=O)N(CC(=O)NC13CC4CC(CC(C4)C1)C3)C2=O	none
COc1ncc2nc(-c3cn(C)c4ccccc34)c(=O)n(-c3ccccc3)c2n1	none (no result: B2AR arrestin, NPSR antag)
COC(=O)[C@H](Cc1ccccc1)NC(=O)[C@@H](C)CO	none (no result: B2AR arrestin, NPSR antag)
CCNc1ncc2nc(C)c(=O)n(CCOC)c2n1	none (no result: B2AR arrestin, NPSR antag)
c1ccc(-c2nc(N3CCOCC3)c3ccccc3n2)nc1	RORg inh 2.5µM, Gal4-VP16 FLuc 5.6µM
CCCCn1c(-c2nn(C)c(C)c2Cl)n[nH]c1=S	RORg inh 3.16µM, Gal4-VP16 FLuc inconclusive
C=CCn1cc(/C=N/Nc2nc3ccccc3[nH]2)c2ccccc21	RORg inh 4.5µM, NPSR antag 10µM, Gal4-VP16 FLuc 7.1µM
CON/C=N/C(=S)Nc1ncc(C(F)(F)F)cc1Cl	RORg inh 0.562µM, Gal4-VP16 FLuc inconclusive
Cc1ccc(S(=O)(=O)CCC(=O)Nc2nnc(-c3ccccc3S(C)(=O)=O)o2)cc1	none (no result: RORg inh, NPSR antag, Gal4-VP16 FLuc)
O=C(O)c1cc(-c2cc(C(=O)O)c3ccccc3n2)nc2ccccc12	none (no result: NPSR antag)
COc1ccc(NC(=S)N(CCCN2CCCC(C)C2)Cc2cccs2)cc1 (stereo unspecified)	RORg inh 11µM
Cc1ccc(CNC(=O)[C@H]2C[C@@H]2[C@H](NP(=O)(c2ccccc2)c2ccccc2)c2ccccc2)c(F)c1F	none (no result: B2AR arrestin, NPSR antag)
Cc1ccc(OCc2n[nH]c(=S)n2-c2ccccc2)cc1C	RORg inh 2µM, Gal4-VP16 FLuc inconclusive
COc1ccc([N+](=O)[O-])cc1NC(=O)c1ccc(N(Cc2ccccc2Cl)S(C)(=O)=O)cc1	none
CCCc1ccc(-c2ccc(F)c(N)c2)nc1	RORg inh 4.47µM, Gal4-VP16 FLuc inconclusive
C=CCN(CC=C)C(=S)NC(=O)c1ccc(OC)c(Br)c1	RORg inh 0.28µM, Gal4-VP16 FLuc 0.71µM
CC(C)C(NC(=O)c1ccccc1Br)c1ccccc1 (stereo unspecified)	none
CC(=O)c1ccc(OC(=O)c2nc(-c3ccccc3)oc2C)cc1	RORg inh inconclusive (no result: NPSR antag)
Nc1ccc(-c2nc3ccc(N)cc3o2)cc1	RORg inh inconclusive, Gal4-VP16 FLuc 11.2µM
COc1ccc(NC(=S)Nc2ccccn2)c(OC)c1	RORg inh 1.26µM, B2AR arrestin inconclusive, NPSR antag inconclusive
CCOC(=O)C1=C[C@@H](C(=O)OCC)[C@@H]2C3=C(C(=O)C2(C)C)[C@H](c2ccccc2)[C@@H]2C(=O)N(c4ccccc4)C(=O)[C@@H]2[C@@H]3C1	none (no result: B2AR arrestin, NPSR antag)
CC(C)C(=O)NNC(=O)CN1CCN(c2nc(-c3ccccc3)cs2)CC1	none
C/C(=N/NC(=O)c1ccccc1O)c1ccc(N2C(=O)C3CCCCC3C2=O)cc1 (stereo unspecified)	RORg inh 13µM, Gal4-VP16 FLuc inconclusive
CC(=O)N1CCC2(CC1)C/C(=N\NC(=S)Nc1ccccc1C)c1cc(O)ccc1O2	RORg inh inconclusive, Gal4-VP16 FLuc inconclusive
COc1ccccc1N1C(C)=CC(=C(C#N)c2nc3ccccc3s2)C=C1C	RORg inh 7.1µM, Gal4-VP16 FLuc inconclusive
CCNC(=S)N/N=C(\C)c1cccc([N+](=O)[O-])c1	RORg inh 4µM, Gal4-VP16 FLuc 4.5µM
Cc1cccc(OCCn2c(=S)[nH]c3ccccc32)c1	RORg inh 1.3µM, Gal4-VP16 FLuc 1.6µM
Cc1cccc(OCc2n[nH]c(=S)n2-c2ccccc2)c1	RORg inh 2.2µM, Gal4-VP16 FLuc inconclusive
Cc1cc(C)cc(NC(=S)NCCc2ccc(S(N)(=O)=O)cc2)c1	RORg inh 10µM, Gal4-VP16 FLuc inconclusive
COc1ccc(/C=N/NC(=S)Nc2ccccc2[N+](=O)[O-])cc1O	RORg inh 5.6µM, Gal4-VP16 FLuc 3.2µM
S=c1[nH]nc(-c2cc(-c3ccco3)[nH]n2)n1-c1ccccc1Cl	none
CCCn1c(=N)n(CC(=O)C(C)(C)C)c2ccccc21	RORg inh inconclusive
Cc1ccccc1OCc1n[nH]c(=S)n1-c1cccc(Cl)c1	RORg inh 4µM, Gal4-VP16 FLuc 4.5µM (no result: NPSR antag)
CCCn1c(NCc2ccco2)nc2c1c(=O)n(C)c(=O)n2C	RORg inh inconclusive
c1ccc(OCCn2c(-c3ccco3)nc3ccccc32)cc1	RORg inh 11.2µM
CN(CC(=O)Nc1ccccc1Br)C(=O)c1cc2c(s1)CCCCC2	none (no result: RORg inh, NPSR antag, Gal4-VP16 FLuc)
Cc1[nH]n(C(N)=S)c(=O)c1N=Nc1ccc(S(=O)(=O)N2CCCC2)cc1	RORg inh 0.282µM, Gal4-VP16 FLuc 1.26µM
CCCCNC(=S)N/N=C1\C(=O)c2cccc3cccc1c23	RORg inh inconclusive, Gal4-VP16 FLuc inconclusive
C#CCNC(=O)C1=C[C@@H](c2ccc(C(F)(F)F)cc2)[C@H](CCCO)[C@@H](OCC)O1	none
COc1ccccc1C(=O)Nc1ccc(NC(=O)c2ccco2)cn1	none (no result: NPSR antag)
